Experimental data taken from PubChem BioAssay.
Unmarked numbers belong to inactive results. For some assays here: Entries with a potency or affinity are not part of this list. Active and inactive are the calls of the source. Unless noted, how the calls were made is not given here.

What was measured:
[1] = antimalarial activity against Dd2 strain (AID 2302;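 active means growth inhibition above 50% at the single 2 µM test dose, taken to imply half-maximal potency below 2 µM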;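 further: 0% = DMSO untreated growth and 100% = chloroquine plus artemisinin killed control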); conditions: P. falciparum Dd2 in RBCs, LDH growth readout, 72 h; at 2 µM; hits give high values
[2] = human hepatoma cell viability loss – ATP luminescence, cytotoxicity control for P. falciparum antimalarial project, primary screen (AID 2303;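 active means inhibition above 50%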;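 further: 0% = DMSO wells and 100% = digitonin-killed cells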); conditions: HepG2 viability, 24-48 h, at 10 µM, hits give high values
[3] = target: L-lactate dehydrogenase (Plasmodium falciparum (isolate CDC / Honduras)) (UniProt Q27743); experiment: PfLDH activity inhibition – cell lysate, 3D7 strain, counter-screen for P. falciparum growth inhibition project (AID 2304);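 further: 0% = vehicle and 100% = reference inhibitor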; conditions: P. falciparum 3D7 crude extract, LDH APAD/NBT absorbance; at 2 µM; hits give high values
Sequence of L-lactate dehydrogenase (Plasmodium falciparum (isolate CDC / Honduras)) (Q27743 whole entry, looked up): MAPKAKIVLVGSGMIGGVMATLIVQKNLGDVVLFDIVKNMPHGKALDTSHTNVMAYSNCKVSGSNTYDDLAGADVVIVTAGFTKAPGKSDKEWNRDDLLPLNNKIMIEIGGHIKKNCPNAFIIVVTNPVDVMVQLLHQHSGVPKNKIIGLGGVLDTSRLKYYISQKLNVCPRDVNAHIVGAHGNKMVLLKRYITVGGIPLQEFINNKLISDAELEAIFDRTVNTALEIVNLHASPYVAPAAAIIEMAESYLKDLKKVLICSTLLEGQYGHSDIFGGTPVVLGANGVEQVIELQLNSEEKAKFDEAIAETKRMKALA

[4] = inhibition of 3D7 malaria parasite growth – strain 3D7 (AID 2306);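 further: 0% = DMSO wells and 100% = chloroquine plus artemisinin control wells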; conditions: P. falciparum 3D7 erythrocytic growth, LDH absorbance, 72 h; at 2 µM; hits give high values
[5] = target: Calcium-dependent protein kinase 1 (Plasmodium falciparum (isolate 3D7)) (UniProt P62344); experiment: PfCDPK1 kinase inhibitors, biochemical, TCAMS library (AID 1159585; cut-off not given, nearly all actives have IC50 up to about 0.98 µM;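 further: inhibitors leave more ATP so luminescence rises with inhibition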); conditions: recombinant PfCDPK1, Kinase-Glo ATP depletion luminescence
Sequence of Calcium-dependent protein kinase 1 (Plasmodium falciparum (isolate 3D7)) (P62344 whole entry, looked up): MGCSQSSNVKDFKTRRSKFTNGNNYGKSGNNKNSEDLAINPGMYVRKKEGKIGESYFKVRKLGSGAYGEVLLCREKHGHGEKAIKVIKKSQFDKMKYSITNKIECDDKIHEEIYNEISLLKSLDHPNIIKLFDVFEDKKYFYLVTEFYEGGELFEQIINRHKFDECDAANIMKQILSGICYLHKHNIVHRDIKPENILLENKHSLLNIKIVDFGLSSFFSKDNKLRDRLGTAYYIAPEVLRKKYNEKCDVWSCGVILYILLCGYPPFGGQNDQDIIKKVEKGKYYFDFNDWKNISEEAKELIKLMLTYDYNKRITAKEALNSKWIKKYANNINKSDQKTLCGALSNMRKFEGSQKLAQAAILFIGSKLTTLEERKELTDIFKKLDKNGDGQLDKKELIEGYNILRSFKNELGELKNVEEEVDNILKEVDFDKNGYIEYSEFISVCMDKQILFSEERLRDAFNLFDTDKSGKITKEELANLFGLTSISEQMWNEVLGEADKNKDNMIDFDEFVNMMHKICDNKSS

[6] = target: Plasmodium falciparum protein kinase 6 (PK6, PF3D7_1337100) (UniProt Q8IDW1); experiment: PfPK6 kinase inhibitors, biochemical, TCAMS library (AID 1159586); conditions: recombinant PfPK6, Kinase-Glo ATP depletion luminescence
Sequence of Plasmodium falciparum protein kinase 6 (PK6, PF3D7_1337100) (Q8IDW1 1-305): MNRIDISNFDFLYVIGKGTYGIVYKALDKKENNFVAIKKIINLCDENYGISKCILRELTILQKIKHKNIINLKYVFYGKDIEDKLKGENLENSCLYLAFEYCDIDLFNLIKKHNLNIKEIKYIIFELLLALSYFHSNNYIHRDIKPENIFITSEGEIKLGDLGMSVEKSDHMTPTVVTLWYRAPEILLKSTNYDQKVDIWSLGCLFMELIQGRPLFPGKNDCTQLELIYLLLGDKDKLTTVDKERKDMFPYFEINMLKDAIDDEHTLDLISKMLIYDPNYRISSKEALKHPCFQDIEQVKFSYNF

[7] = target: Protein kinase 7 (PK7), Plasmodium falciparum 3D7 (PF3D7_0213400) (UniProt Q7YTF7); experiment: inhibition of Plasmodium PK7 catalytic activity – biochemical, TCAMS antimalarial set, Kinase-Glo luminescence (AID 1159587); conditions: recombinant PfPK7, Kinase-Glo ATP depletion luminescence
Sequence of Protein kinase 7 (PK7), Plasmodium falciparum 3D7 (PF3D7_0213400) (Q7YTF7 1-343): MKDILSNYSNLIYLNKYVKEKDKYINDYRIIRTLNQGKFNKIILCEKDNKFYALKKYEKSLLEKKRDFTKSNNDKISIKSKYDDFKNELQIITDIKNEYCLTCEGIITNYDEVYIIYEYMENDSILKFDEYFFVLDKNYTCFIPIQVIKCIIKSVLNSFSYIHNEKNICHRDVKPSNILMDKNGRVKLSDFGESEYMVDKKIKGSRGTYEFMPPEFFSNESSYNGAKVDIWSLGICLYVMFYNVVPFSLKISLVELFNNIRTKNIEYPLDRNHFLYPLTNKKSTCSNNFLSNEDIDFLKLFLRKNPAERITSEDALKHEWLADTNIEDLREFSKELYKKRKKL

[8] = target: Calcium-dependent protein kinase 4 (Plasmodium falciparum (isolate 3D7)) (UniProt Q8IBS5); experiment: PfCDPK4 kinase inhibitors, biochemical, TCAMS library (AID 1159588; cut-off not given, nearly all actives have IC50 up to about 0.91 µM); conditions: recombinant PfCDPK4, Kinase-Glo ATP depletion luminescence
Sequence of Calcium-dependent protein kinase 4 (Plasmodium falciparum (isolate 3D7)) (Q8IBS5 whole entry, looked up): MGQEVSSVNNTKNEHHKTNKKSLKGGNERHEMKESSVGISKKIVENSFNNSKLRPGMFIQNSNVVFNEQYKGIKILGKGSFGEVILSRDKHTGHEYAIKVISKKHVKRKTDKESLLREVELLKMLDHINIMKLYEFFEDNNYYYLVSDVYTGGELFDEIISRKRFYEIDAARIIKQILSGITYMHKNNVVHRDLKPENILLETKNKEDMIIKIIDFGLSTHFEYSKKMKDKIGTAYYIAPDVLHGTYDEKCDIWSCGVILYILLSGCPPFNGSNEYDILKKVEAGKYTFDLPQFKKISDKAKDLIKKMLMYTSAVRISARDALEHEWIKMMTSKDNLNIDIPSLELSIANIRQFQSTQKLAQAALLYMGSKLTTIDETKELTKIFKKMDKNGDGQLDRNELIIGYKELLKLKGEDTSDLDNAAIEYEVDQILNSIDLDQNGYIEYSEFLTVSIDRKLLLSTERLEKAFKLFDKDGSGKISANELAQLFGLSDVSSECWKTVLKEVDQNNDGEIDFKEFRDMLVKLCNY

SMILES | growth inhibition [1] | inhibition [2] | inhibition [3] | growth inhibition [4] | outcome [5] | outcome [6] | outcome [7] | outcome [8]
CN(C)Cc1c(O)ccc2[nH]c(-c3cccc(F)c3)nc12 | 71% (active) | 9% | -2% | 99% (active) | inactive | inactive | inactive | inactive
Cc1cc(-c2ccc3occ(CCN)c3c2)cnc1N | 56% (active) | -5% | -2% | 92% (active) | inactive | inactive | inactive | inactive
CCN(CC)CCNc1c2ccc(Cl)cc2nc2ccc(OC)nc12 | 99% (active) | 20% | 2% | 100% (active) | inactive | inactive | inactive | inactive
COc1cc(OC)cc(C(=O)Nc2cccc(-c3cn4ccc(C)cc4n3)c2)c1 | 45% | 4% | 0% | 86% (active) | inactive | inactive | inactive | inactive
COc1cccc(C2C(C(=O)Nc3ccccc3)=C(C)N=c3s/c(=C\c4ccc(O)cc4)c(=O)n32)c1 (stereo not given) | 97% (active) | 15% | 6% | 97% (active) | inactive | inactive | inactive | inactive
CC(=O)Nc1ccc(CN2CCC(CNC(=O)c3cc(-c4cccc(C(F)(F)F)c4)cs3)C2)cc1 (stereo not given) | 3% | 24% | 2% | 97% (active) | inactive | inactive | inactive | inactive
CS(=O)(=O)c1ccc(CCNCc2ccc(-c3ccc(CNC4CCN(Cc5ccccc5)CC4)cc3)nc2)cc1 | 100% (active) | 32% | 3% | 101% (active) | inactive | inactive | inactive | inactive
CC(=O)COc1c(C2CCN(CCCCNC(=O)c3ccc(-c4ccc(C(F)(F)F)cc4)cc3)CC2)ccc2c1CCCC2 | 53% (active) | 100% (active) | -7% | 99% (active) | inactive | inactive | inactive | inactive
COc1ccc(C=NNc2c3ccccc3nc3ccccc23)c2ccccc12 | 23% | 9% | 2% | 82% (active) | inactive | inactive | inactive | inactive
CSc1cccc(Nc2nc3ccc(S(=O)(=O)NCC(C)C)cc3n2C(C)C(C)C)c1 (stereo not given) | 91% (active) | 3% | -2% | 93% (active) | inactive | inactive | inactive | inactive
O=C1C(c2ccccc2)=C(Nc2ccc([N+](=O)[O-])cc2)c2ccccc21 | 73% (active) | -2% | -2% | 95% (active) | inactive | inactive | inactive | inactive
O=C(/C=C/c1ccc(Cl)c(Cl)c1)NCCCCCN1CCC(NC(=O)Nc2ccc(Br)cc2)CC1 | 7% | 36% | -3% | 101% (active) | inactive | inactive | inactive | inactive
CC(C)C[C@H](Nc1ccnc(NCC2CCCCC2)n1)C(=O)NCCOc1ccccc1 | 73% (active) | 37% | 3% | 89% (active) | inactive | inactive | inactive | inactive
FC(F)(F)c1ccc2nc(-c3ccc(-c4cccc(CNCCN5CCNCC5)c4)cc3)[nH]c2c1 | 2% | 13% | -1% | 92% (active) | inactive | inactive | inactive | inactive
COc1ccc(CN(C)CCCc2ccc(NC(=O)c3cc4ccccc4[nH]3)cc2)cc1OC | 31% | 39% | -5% | 97% (active) | inactive | inactive | inactive | inactive
CCOC(=O)CCCOc1c(OC)cc(Cc2cnc(N)nc2N)cc1OC | 7% | 10% | 8% | 96% (active) | inactive | inactive | inactive | inactive
CCCCCCCc1c(C)[nH]c2cccc(OC)c2c1=O | 47% | 43% | 0% | 95% (active) | inactive | inactive | inactive | inactive
CN(c1ccc2c(c1)nc(Nc1ccc(Cl)cc1)n2C)c1ccnc(Nc2ccc(CS(C)(=O)=O)cc2)n1 | 52% (active) | 91% (active) | -7% | 97% (active) | inactive | inactive | inactive | inactive
CO/N=C(\C)c1ccc2c(c1)CCN(CCC1CCC(NC(=O)/C=C/c3ccc(F)cc3)CC1)CC2 (stereo not given) | 15% | 45% | 1% | 95% (active) | inactive | inactive | inactive | inactive
CC1CC(C)CN(S(=O)(=O)c2cc(C(=O)Nc3cccc([N+](=O)[O-])c3)ccc2Br)C1 (stereo not given) | 68% (active) | 1% | -5% | 101% (active) | inactive | inactive | inactive | inactive

SMILES | growth inhibition [1] | inhibition [2] | inhibition [3] | growth inhibition [4] | outcome [5] | outcome [6] | outcome [7] | outcome [8]
CCNc1cc(C(=O)N[C@@H](Cc2ccccc2)[C@H](O)CNCc2cccc(OC)c2C)cc(N2CCCCS2(=O)=O)c1 | 98% (active) | 8% | -1% | 97% (active) | inactive | inactive | inactive | inactive
O=C(Nc1ccc(Cl)cc1)c1ccc(CN2CCCN(Cc3cccc(Cl)c3)CC2)cc1 | 15% | 53% (active) | 1% | 96% (active) | inactive | inactive | inactive | inactive
O=C(/C=C/c1ccc(Cl)c(Cl)c1)NCCCCCN1CCC(NC(=O)Nc2cccc(Cl)c2Cl)CC1 | 35% | 99% (active) | -5% | 104% (active) | inactive | inactive | inactive | inactive
Oc1ccc2[nH]c(-c3cccs3)nc2c1CN1CCC(N2CCCC2)CC1 | 13% | 6% | -3% | 100% (active) | inactive | inactive | inactive | inactive
CC(C)CCCC(C)(C)NC[C@@H](O)[C@H](Cc1ccccc1)NC(=O)c1cccc(OCC2CC2)c1 | 91% (active) | 99% (active) | 3% | 96% (active) | inactive | inactive | inactive | inactive
CC(C)c1cccc(OCC2CCN(c3ncc(C(=O)NC4CC4)cc3Cl)CC2)c1 | 95% (active) | 9% | -1% | 94% (active) | inactive | inactive | inactive | inactive
CCc1ccc(C2CCN(CCCCNC(=O)c3ccc(-c4ccc(C(F)(F)F)cc4)cc3)CC2)c(OCCO)c1 | 69% (active) | 82% (active) | -6% | 101% (active) | inactive | inactive | inactive | inactive
COc1ccc(CCNCCCCCCNCCCc2ccc(Cl)cc2)cc1OC | 2% | 36% | 1% | 96% (active) | inactive | inactive | inactive | inactive
Cc1cccc(C)c1C1CCN(C2CCC(NC(=O)/C=C/c3ccccc3)CC2)CC1 (stereo not given) | 45% | 42% | -1% | 100% (active) | inactive | inactive | inactive | inactive
O=C(/C=C/c1ccc(Cl)c(Cl)c1)NCCCCCN1CCC(NC(=O)Nc2ccc(C(F)(F)F)cc2)CC1 | 34% | 58% (active) | 3% | 94% (active) | inactive | inactive | inactive | inactive
CCCC1N=C(N)N=C(N)N1c1ccccc1 (stereo not given) | -3% | -4% | -6% | 93% (active) | inactive | inactive | inactive | inactive
Cc1sc2ncnc(Sc3nc4ccccc4[nH]3)c2c1C | 100% (active) | 14% | 1% | 99% (active) | inactive | inactive | inactive | inactive
Cc1ccc(NC(=O)Nc2ccc(Cl)cc2)cc1-c1cccc(C(=O)Nc2ccc(F)cc2)c1 | 52% (active) | 8% | 5% | 96% (active) | inactive | inactive | inactive | inactive
CS(=O)(=O)c1ccc(CCNCc2ccc(-c3ccc(CN(C(=O)c4ccco4)C4CCN(Cc5ccccc5)CC4)cc3)nc2)cc1 | 38% | 13% | -1% | 85% (active) | inactive | inactive | inactive | inactive
O=C(O)c1ccc(-c2c[nH]c3ncc(-c4ccc(Cl)cc4)cc23)cc1 | 99% (active) | 39% | 7% | 97% (active) | inactive | inactive | inactive | inactive
CC(C)(C)c1nn(-c2ccc(Cl)cc2)c2[nH]c(=O)c(CNCc3cccs3)cc12 | 77% (active) | 5% | 3% | 102% (active) | inactive | inactive | inactive | inactive
CC(CN1CCN(C)CC1)C(=O)Nc1ccc(-c2cccc(-c3nc4ccc(C(F)(F)F)cc4[nH]3)c2)cc1 (stereo not given) | 96% (active) | 16% | -6% | 99% (active) | inactive | inactive | inactive | inactive
O=C(NCC(CCN1CCC(c2c[nH]c3ccccc23)CC1)c1ccccc1)Nc1ccc(Cl)c(Cl)c1 (stereo not given) | 53% (active) | 46% | 5% | 101% (active) | inactive | inactive | inactive | inactive
CN1CCCN(Cc2cccc(-c3ccc(CNC(=O)c4cccc(Cl)c4)c(F)c3)c2)CC1 | 38% | 56% (active) | -2% | 96% (active) | inactive | inactive | inactive | inactive
O=C(NCc1ccc(Cl)c(Cl)c1)[C@H]1CNCCN1C(=O)c1ccccc1 | 4% | -5% | 1% | 97% (active) | inactive | inactive | inactive | inactive
